Source: PubChem
An excerpt weighted towards active compounds, which were near 3.1% of everything screened.
uPA generation: qHTS for Inhibitors of Cell Surface uPA Generation; cell surface uPA generation assay, qHTS; Potency, µM (titrated, usually from 38.3 µM), for the others: at the top dose activity change, negative = inhibition, hits mostly inhibitors; 0.31% of 330,000 active; AID 540303, 2011; active = well fitted inhibition curve with a large enough effect; inconclusive = small, poorly fitted or top-dose-only effect; inactive = no such curve, though single readings can be large or run the other way; tested in mouse RAW 264.7 cells; note: potency is the fitted concentration of half-maximal effect; % is set by controls: 0 for no effect and ±100 for the full control effect; nearly all actives have a fitted effect of over 55% in size
DRD3 agonist: qHTS of D3 Dopamine Receptor Agonist: qHTS | D(3) dopamine receptor (Homo sapiens), P35462 | D3R DiscoveRx beta-arrestin cells, luminescence, 90 min | max activation, % | 0.58% of 410,000 active | AID 652048, 2013; in the data active = max activation above about 30%; note: 0% is about no effect
Target sequence (P35462 whole entry, looked up): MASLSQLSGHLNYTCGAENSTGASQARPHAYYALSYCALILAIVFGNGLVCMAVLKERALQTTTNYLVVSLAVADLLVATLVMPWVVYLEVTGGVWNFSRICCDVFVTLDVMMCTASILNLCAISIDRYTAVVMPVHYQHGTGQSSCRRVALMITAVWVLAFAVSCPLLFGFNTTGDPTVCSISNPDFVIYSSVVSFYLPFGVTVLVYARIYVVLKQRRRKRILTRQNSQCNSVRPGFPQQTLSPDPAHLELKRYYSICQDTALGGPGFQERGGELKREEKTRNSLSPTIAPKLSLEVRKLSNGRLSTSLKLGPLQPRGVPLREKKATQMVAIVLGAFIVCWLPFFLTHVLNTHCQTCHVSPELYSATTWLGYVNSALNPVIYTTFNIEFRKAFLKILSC
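Agonist mode: compounds and dopamine controls were applied to plated cells for 90 min at 37 degrees C after an overnight attachment at 1500 cells/well. Luminescent read-out followed 30 - 60 minutes at room temperature with DiscoveRx detection reagent.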
D3 antag: qHTS of D3 Dopamine Receptor Antagonist: qHTS | D(3) dopamine receptor (Homo sapiens), P35462 | max response, negative = inhibition, % | 2.5% of 360,000 active | AID 652054, 2013 | D3R cells, DiscoveRx beta-arrestin luminescence, antagonist mode; active compounds read low; in the data active = max response below about -50%; inconclusive = no clear call, values can overlap the other calls; note: % is set by controls: 0 for no effect and ±100 for the full control effect
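Cells plated overnight at 1500 cells/well, then exposed to library compounds with dopamine controls for 90 minutes at 37 degrees C. DiscoveRx reagent added for 30–60 minutes at room temperature; luminescence read, quantitative HTS format.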
RGS4 inhibitor: Inhibitors of Regulator of G Protein Signaling (RGS) 4: qHTS | Regulator of G-protein signaling 4 (Homo sapiens), P49798 | Transcreener GDP fluorescence polarization, RGS4-accelerated GTP hydrolysis | Potency, µM (highest dose often 114 µM), inactives show at the highest dose activity change, negative = inhibition, actives largely listed as inhibitors | 0.039% of 390,000 active | AID 504845, 2011; active = well fitted inhibition curve with a large enough effect; inconclusive = small, poorly fitted or top-dose-only effect; inactive = no such curve, though single readings can be large or run the other way; note: potency is the fitted concentration of half-maximal effect; % is set by controls: 0 for no effect and ±100 for the full control effect; nearly all actives have a fitted effect of over 75% in size
Target sequence (P49798 whole entry, looked up): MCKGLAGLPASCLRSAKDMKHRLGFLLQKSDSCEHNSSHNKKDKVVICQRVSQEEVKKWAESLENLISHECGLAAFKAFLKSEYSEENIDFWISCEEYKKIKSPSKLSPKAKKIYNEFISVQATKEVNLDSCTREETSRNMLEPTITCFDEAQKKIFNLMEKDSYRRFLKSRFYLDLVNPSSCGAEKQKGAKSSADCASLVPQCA
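MLSMR compounds (23 nl, pin-transferred) preincubated 10 min at room temperature with a 500nM (2x) first reagent, then RGS4 at 900nM (2x) plus Transcreener GDP mix added; fluorescence polarization (620/688 nm) read before and after 90 min at 30 °C.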
Starred values were filed as active, the others as inactive; ? = inconclusive; · = not tested or not shown; [ ] = dose if it differs, or a comment.

SMILES	uPA generation	DRD3 agonist	D3 antag	RGS4 inhibitor
Cc1ccc2nc(-c3ccccc3)cc(C(=O)N3CCN(c4ccccc4O)CC3)c2c1	0%	31*	37	24%
COC(=O)c1ccc(NC(=O)N2CCC(CN3CCc4ccccc4C3)CC2)cc1	·	-21	·	13%
COCC(=O)Nc1c(C(=O)Nc2ccc(C)cc2)oc2ccccc12	·	-10	·	15%
Cc1ncc(CN2CCCC(C(=O)Nc3ccc(-c4cscn4)cc3)C2)cn1 (configuration not stated)	-2%	-2	12	4%
Cc1cccc(CNC(=O)c2cccc(NC(=O)N3CCSc4ncccc43)c2)c1	·	1	·	7%
O=C(CSc1ccc(Cl)cc1)N1CCN(c2ncc(C(F)(F)F)cc2Cl)CC1	·	15	10	25%
CCCCS(=O)(=O)N[C@@H](Cc1ccc(OCCCCC2CCNCC2)cc1)C(=O)O	·	0	·	·
COc1ccccc1-c1nc(-c2ccccn2)no1	1.4µM*	0	2	5%
CCOc1cc(CN2CCN(c3cccc(C(F)(F)F)c3)CC2)ccc1OC	4%	-23	-89*	-11%
COc1ccc(-c2csc(NC(=O)c3cccc(S(=O)(=O)N4CCN(C)CC4)c3)n2)cc1	-9%	-2	-51*	-18%
COc1ccc(S(=O)(=O)/N=C2\C=C(Nc3ccc(O)cc3)C(=O)c3ccccc32)cc1	-6%	-34	-80*	-11%
COc1ccc2nc(NC(=O)c3nc(S(=O)(=O)Cc4ccccc4)ncc3Cl)sc2c1	·	-16	·	-10%
Cc1cc(C)c(NC(=O)COC(=O)Cn2nc(-c3ccccc3)oc2=O)c(C)c1	5%	-6	-55*	9%
O=C(c1cc(-c2ccccc2)nc2ccccc12)N1CCN(c2ccccc2O)CC1	-5%	6	6	-41%
CC(=NNC(=S)N1CCN(C2CCCCCC2)CC1)c1ccccn1	-7%	-16	?	?
C=CCc1cc(OC)ccc1OCCN(C)Cc1ccccc1	1%	-26	-59*	-33%
O=C(C[C@H]1CC[C@H]2[C@@H](COC[C@@H](O)CN2S(=O)(=O)c2ccccc2)O1)N[C@@H]1CCN(Cc2ccccc2)C1	·	-13	-71*	·
Fc1ccccc1N1CCN(C2CCN(Cc3c[nH]c4ccccc34)CC2)CC1	6%	-29	-60*	-4%
O=C(c1ccc(S(=O)(=O)N2CCOCC2)cc1)N1CCN(c2cccc(Cl)c2)CC1	-15%	10	-69*	-8%
Cc1ccc(Sc2nc(-c3ccccc3)nnc2C(F)(F)F)cc1	3%	-5	-70*	4%
CCOC(=O)N1CCN(c2nc(-c3ccco3)cc(C(F)(F)F)n2)CC1	3%	3	2	-1%[11.4 µM]
O=C(NCC(O)CO)c1c(I)c(C(=O)NCC(O)CO)c(I)c(N(CCO)C(=O)CO)c1I (configuration not stated)	·	8	·	·
C[C@H](CO)N1C[C@H](C)[C@H](CN(C)Cc2ccncc2)Oc2ncc(C#CC3CC3)cc2C1=O	·	2	-56*	·
Cn1cc(S(=O)(=O)N2CCCCCC2)cc1C(=O)N1CCN(c2cccc(Cl)c2)CC1	·	-4	·	10%
CCc1ccc(CN(Cc2ccco2)C(=O)c2cc(-c3ccc(C)c(F)c3)on2)cc1	·	10	·	27%
SMILES	uPA generation	DRD3 agonist	D3 antag	RGS4 inhibitor
CCOC(=O)CSC1=C(C#N)C(=O)NC(c2ccc(OC)c(OC)c2)S1 (configuration not stated)	-5%	-1	-67*	?
O=C(CSc1ncc(-c2ccc(F)cc2)[nH]1)N1CCCCC1	-6%	-1	-59*	17%
Clc1ccc(OCCCCCN2CCCC2)c(Br)c1	8%	-14	-52*	-34%
O=C1O/C(=C/c2ccccc2)c2ccccc21	-1%	6	19	-10%
O=C(Nc1ccccc1N1CCCCC1)C1CCN(C(=O)c2ccc(Cl)cc2)CC1	2%	-7	-59*	-33%
COC(=O)/C(=C\c1c(OC)cc(OC)cc1OC)C(=O)c1ccc2c(c1)OCO2	-23%	13	-93*	-17%
CCOc1cc(C(=S)N2CCCC2)ccc1OCC(=O)Nc1c(C)cc(C)cc1C	2%	-17	-55*	?
Nc1nc(NCc2ccco2)nc(N2CCCC2)c1[N+](=O)[O-]	-9%	-2	3	-3%
Cc1ccc(NC(=O)C2CCCN(c3nnc(C)c4c(C)n(-c5ccccc5)nc34)C2)c(Cl)c1 (configuration not stated)	·	7	·	24%
CCCc1cc(=O)oc2c(CN3CCN(C)CC3)c(O)ccc12	1%	32*	5	7%
O=C(NCc1ccccc1)c1cc(C2CCCN(S(=O)(=O)c3cccs3)C2)on1 (configuration not stated)	·	-21	-68*	·
CCOc1ccccc1NC(=O)c1ccc(-n2cncn2)nc1	-1%	4	3	-3%[56.9 µM]
Clc1cccc(N2CCN(CCCN3CCN(c4ccccc4)CC3)CC2)c1	-4%	-4	-79*	3%
O=C(c1c(F)cccc1F)N1CCC(O)(c2ccc(F)cc2)CC1	0%	13	15	3%
COc1cccc(OCCCN2CCCCC2)c1	·	-43	-13	22%
Cc1nc(-c2ccc(Cl)cc2)sc1C1(C)CC(c2ccc([N+](=O)[O-])cc2)=NO1 (configuration not stated)	9%	51*	16	-19%
CCCCn1nnnc1C(c1ccccc1)N1CCN(C/C=C/c2ccccc2)CC1 (configuration not stated)	·	-15	-71*	·
COc1ccccc1CCc1nnc(CCC(=O)NCC[C@@H]2C[C@@H]3C=C[C@H]2C3)o1	0%	3	-62*	-19%
COc1ccc(OCCn2c(C)nc3cc(C)c(C)cc32)cc1	·	9	·	-17%
CCOC(=O)c1cccc(NC(=O)c2cc3c(Cl)nc4ccc(C)cc4c3s2)c1	·	2	·	28%
c1ccc(CC2CNc3ccccc3CN2)cc1 (configuration not stated)	-1%	-5	-52*	-5%
COc1ccccc1-c1cc(C(F)(F)F)nc(S(=O)(=O)CCCC(=O)Nc2cccnc2Cl)n1	3%	-15	-52*	-32%
COc1ccc(CN2CCC(Cc3ccccc3)CC2)cc1OC	?	-18	?	32%
C=CCn1c(SCc2c(C)noc2C)nc2ccccc2c1=O	·	-11	-20	15%
O=C(NCCc1ccccc1)c1ccc(Cl)c([N+](=O)[O-])c1	·	-16	-8	0%
O=[N+]([O-])c1ccc(C(O)CN2CCN(c3ccccc3)CC2)cc1 (configuration not stated)	3%	34*	2	2%[56.9 µM]
COCCN1C[C@@H](CO)O[C@@H](n2cnc3c(NCc4ccco4)ncnc32)C1	·	6	-9	·
Cc1ccc(N2CC(C)Cn3c2nc2c3c(=O)n(CC(=O)O)c(=O)n2C)cc1 (configuration not stated)	·	-6	·	6%
